Structures are written as SMILES. Values without a mark were called inactive. No rule for the calls is given here.

The target in this assay is Pantothenate synthetase (Mycobacterium tuberculosis (strain ATCC 25618 / H37Rv)) (UniProt P9WIL5). Nature of the assay: Coupled enzyme confirmation of inhibitors against recombinant Mtb PanC (AID 375).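 Also: 0% = full reaction with vehicle and 100% = no enzyme background.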 The settings on record: coupled enzyme assay; at 10 µM, active compounds read high.
Sequence of Pantothenate synthetase (Mycobacterium tuberculosis (strain ATCC 25618 / H37Rv)) (P9WIL5 whole entry, looked up): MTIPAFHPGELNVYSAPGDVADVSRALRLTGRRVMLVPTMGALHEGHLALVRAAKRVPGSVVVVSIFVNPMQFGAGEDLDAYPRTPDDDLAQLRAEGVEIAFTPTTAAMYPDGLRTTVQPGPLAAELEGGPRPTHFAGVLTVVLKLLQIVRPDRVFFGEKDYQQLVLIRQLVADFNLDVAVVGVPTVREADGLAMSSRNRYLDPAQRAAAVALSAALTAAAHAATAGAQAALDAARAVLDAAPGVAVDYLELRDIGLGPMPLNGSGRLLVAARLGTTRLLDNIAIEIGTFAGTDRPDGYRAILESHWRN
Broadly, the inhibition is how much of the control response was suppressed. Take `COc1ccc(NC(=O)c2ccco2)cc1NC(=O)c1cccs1`: the inhibition is 0%.
For `CCOC(=O)c1c(NC(=O)COC(=O)c2c(C)noc2C)sc2c1CCC2` the value was 1%; for `COc1cccc(CNC(=O)Cn2c(=O)oc3ccccc32)c1OC`, 0%; for `CN(C(=O)c1ccno1)c1nnc(-c2cnccn2)s1`, 2%.
For `O=C1C2CCCN2C(c2ccccc2)N1c1ccc(Cl)cc1` (stereo not drawn) the value was 1%; for `O=C(c1ccncc1)N1CCN(C(=O)c2cccs2)CC1`, 6%; for `COC(=O)Nc1sc2c(c1C(N)=O)CCCCCC2`, 2%.
Under `CCCC(=O)Nc1nnc(CC(=O)N2CCCC2)s1` stands 0%.
Take `CCOC(=O)CSc1nnc(NCC(=O)OC(C)C)c(=O)[nH]1`: the inhibition was 4%.
For `CC(C)CC(c1nnnn1C1CCCC1)N1CCN(c2ccccc2F)CC1` (stereo not drawn) the value was 0%; for `CN(CC(=O)Nc1ccc(F)c(Cl)c1)S(=O)(=O)c1cccc2nsnc12`, 0%.
Take `CCOC(=O)N1CCN(C(=O)CN(C)S(=O)(=O)c2ccc(OC)c(OC)c2)CC1`: the inhibition is 0%.
Under `Cc1cnnc2c1-c1nonc1CC2` stands 4%; under `Clc1ccc(OCc2nnc(SCCN3CCCCC3)n2Cc2ccco2)cc1`, 0%; under `Cc1ccccc1-c1noc(N)c1C#N`, 0%.
For the molecule `Cc1ccc(C(=O)N2CCN(C(=O)c3ccc(C)c(C)c3)C(C)C2)cc1C` (stereo not drawn), the inhibition was 7%.
Under `CCOC(=O)N1CCN(C(=O)CSc2nnc(Cc3ccccc3)o2)CC1` stands 0%; under `O=c1oc(-c2ccco2)nc2ccccc12`, 2%.
